Measured values published in PubChem BioAssay (EPA / NIEHS).
Activity calls are given as the source filed them. Rule for the calls: active = hit-call score of the fitted dose curve at least 0.9, where 1 is the maximum; inactive = score below 0.9.

Assay: CCTE_Shafer_MEA_acute_per_network_burst_electrodes_number_mean: CCTE's Neural Acute Assay for Mean Number of Electrodes in a Network Burst, Shafer Lab (AID 2284021);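 note: curves fitted for decreases only so hits reduce electrodes per burst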
Procedure: CCTE_Shafer_MEA_acute assay is conducted using Axion Biosystems 48 well microelectrode array (MEA) plates and Maestro recording system. Each well of the MEA plate contains a grid of 16 microelectrodes embedded in the culture surface. Electrically active cells, such as neurons, can be cultured over the electrodes, and electrical activity in these cells can be recorded extracellularly. The spontaneous firing of neurons is captured from each electrode on a microsecond timescale providing both temporally and spatially precise data. […] The CCTE_Shafer_MEA_acute assay uses primary cultures of rat cortical neurons. As these cultures mature over time, neural networks develop functional activity and form cohesive networks in which electrical activity can be highly coordinated. Baseline 40-minute recordings are made on days post-plating 13 or 15, followed by a secondary 40-minute recording after chemical exposure.CCTE_Shafer_MEA_acute_per_network_burst_electrodes_number_mean is a component of the CCTE_Shafer_MEA_acute assay. It measures the average number of electrodes with activity during a network burst (a temporally-clustered group of action potential firing across multiple electrodes) in a recording in a microelectrode array (MEA) using Axion Biosystems Maestro 768 channel amplifier with the AxIS adaptive spike detector. The recordings before and after chemical treatment are used to calculate a percent change in the mean number of electrodes participating in network bursts in each well.Data from the assay component CCTE_Shafer_MEA_acute_per_network_burst_electrodes_number_mean was analyzed into 1 assay endpoint. This assay endpoint, CCTE_Shafer_MEA_acute_per_network_burst_electrodes_number_mean, was analyzed in the negative analysis fitting direction relative to DMSO as the negative control and baseline of activity. Using a type of functional reporter, gain or loss-of-signal activity can be used to understand electrical activity.
Spontaneous activity in the cortical cultures was recorded using an Axion Biosystems Maestro 768 channel amplifier and Axion Integrated Studios (AxIS) v1.8 (or later) software. The amplifier recorded from all channels simultaneously (gain = 1200 x; sampling rate = 12.5 kHz/channel): raw signals were filtered with a Butterworth band-pass filter (300-5000 Hz), which filters out slower local field potentials leaving only fast potentials, i.e., "spikes", arising from extracellular currents associated with action potentials (Pine 2006; Wheeler and Nam 2011). On-line spike detection of filtered signals was conducted with the AxIS adaptive spike detector, using a threshold of 8x the root mean squared (rms) noise on each channel. Any electrodes with rms noise levels greater than 5 uV were grounded (e.g., no data were recorded). Once grounded, an electrode was grounded for the duration of the experiment. All recordings were conducted at 37 C. Wells were deemed usable if on the day of the exposure >/= 10 electrodes were active (defined as >/= 5 spikes/min). On DIV 13 or 15, a minimum of three wells from one cortical culture preparation were treated with each compound (0.03-40 uM). Prior to recording baseline activity, each mwMEA plate was placed in the Maestro at 37 C and allowed to sit for 20 min while firing rates stabilized. Baseline activity (40 min) was recorded before the addition of each compound. An additional 40 min of spontaneous activity was recorded in the presence of each compound. Changes in network parameters relative to baseline were assessed following compound treatment.

Question: With `Nc1ccccc1N` as the compound, how does the outcome read?
Answer: Its outcome is “inactive”.

Question: With `NS(=O)(=O)c1cc2c(cc1Cl)NCNS2(=O)=O` as the compound, how does the outcome read?
Answer: Its outcome is “inactive”.

Question: Which outcome does the source give for `FC(F)(F)C(F)(F)C(F)(F)C(F)(F)C(F)(F)C(F)(F)CCI` here?
Answer: Its outcome is “inactive”.

Question: With `CCOC(=O)C(C)(C)Oc1ccc(Cl)cc1` as the compound, how does the outcome read?
Answer: Its outcome is “inactive”.

Question: For `C[Si]1(C)O[Si](C)(C)O[Si](C)(C)O[Si](C)(C)O1`, which outcome is on record?
Answer: Its outcome is “inactive”.

Question: For `C=CCc1ccc(O)c(OC)c1`, which outcome is on record?
Answer: Its outcome is “inactive”.

Question: With `COc1ccc(S(=O)(=O)N2C(=O)[C@@](c3ccccc3OC)(N3C[C@H](O)C[C@H]3C(=O)N(C)C)c3cc(Cl)ccc32)c(OC)c1` as the compound, how does the outcome read?
Answer: Its outcome is “inactive”.

Question: For `NCC1(Cc2noc(=O)[nH]2)CCCCC1`, which outcome is on record?
Answer: The outcome was “inactive”.

Question: For `COc1ccc2c(c1)c(CC(=O)O)c(C)n2C(=O)c1ccc(Cl)cc1`, which outcome is on record?
Answer: Its outcome is “inactive”.

Question: With `Nc1ccc2c(c1)C(=O)c1ccccc1C2=O` as the compound, how does the outcome read?
Answer: Its outcome is “inactive”.

Question: For `CN1CCCC1=O`, which outcome is on record?
Answer: The outcome was “inactive”.

Question: Which outcome does the source give for `O=C(O)CCCCC(=O)O` here?
Answer: Its outcome is “inactive”.

Question: With `CCCc1cc(=O)[nH]c(=S)[nH]1` as the compound, how does the outcome read?
Answer: The outcome was “inactive”.

Question: For `CC(=O)C(C)=CC1C(C)=CCCC1(C)C` (stereo unspecified), which outcome is on record?
Answer: The outcome was “inactive”.

Question: For `CCCCCCCCCCO`, which outcome is on record?
Answer: The outcome was “inactive”.

Question: For `C=CCOC(=O)c1ccccc1C(=O)OCC=C`, which outcome is on record?
Answer: Its outcome is “inactive”.

Question: Which outcome does the source give for `c1cc(-c2ccncc2)ccn1` here?
Answer: Its outcome is “inactive”.

Question: With `CN[C@H]1CC[C@@H](c2ccc(Cl)c(Cl)c2)c2ccc(S(N)(=O)=O)cc21` as the compound, how does the AC50 read?
Answer: Its AC50 is 29.9 µM (active).

Question: With `CNCc1cc(F)ccc1Oc1ccc(Cl)c(Cl)c1` as the compound, how does the outcome read?
Answer: Its outcome is “inactive”.

Question: With `Clc1cc(Cl)c(Cl)cc1Cl` as the compound, how does the outcome read?
Answer: Its outcome is “inactive”.

Question: Which outcome does the source give for `CC(C)(C)c1cc(O)c(C(C)(C)C)cc1O` here?
Answer: Its outcome is “inactive”.

Question: With `CC(=O)Oc1ccccc1C(=O)O` as the compound, how does the outcome read?
Answer: The outcome was “inactive”.

Question: For `Cc1ccc2ncccc2c1`, which outcome is on record?
Answer: Its outcome is “inactive”.

Question: Which outcome does the source give for `Cc1ccc(C(C)C)c(O)c1` here?
Answer: The outcome was “inactive”.

Question: For `Cc1ccc(C)c(O)c1C`, which outcome is on record?
Answer: The outcome was “inactive”.

Question: With `Nc1nc(N)c2nc(CNc3ccc(C(=O)N[C@@H](CCC(=O)O)C(=O)O)cc3)cnc2n1` as the compound, how does the outcome read?
Answer: The outcome was “inactive”.
